Experimental data reported in PubChem BioAssay (EPA / NIEHS).
Values joined by “and” are separate entries in the source; they are usually repeats but may differ in a detail not shown here. Equal values may be shown once. Where a structure was tested more than once in an assay, its records may differ in their call. Active and inactive are the calls of the source. Rule for the calls: active = hit-call score of the fitted dose curve at least 0.9, where 1 is the maximum; inactive = score below 0.9.

Columns and labels:
[1] = target: Bile acid receptor (Homo sapiens) (UniProt Q96RI1); test: ATG_IR1_CIS: Attagene CIS-FACTORIAL HepG2 Assay for human Nuclear Receptor Subfamily 1 Group H Member 4 (NR1H4), IR1 submotif (AID 2282946); details: IR1 reporter transcription, actives raise or lower the signal
Procedure, shortened: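 Transient MRTU transfection, HepG2; 24 h dosing; RNA → RT-PCR → 6-FAM primer extension → HpaI digest → capillary electrophoresis fluorescence. Gain/loss of signal fitted relative to DMSO.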

[2] = ATG_GRE_CIS: Attagene CIS-FACTORIAL HepG2 Assay for human Glucocorticoid Response Elements (GRE) (AID 2282947); details: HepG2 GRE cis-reporter, Attagene multiplex mRNA; actives raise or lower the signal
Procedure, shortened: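 HepG2 cells transiently transfected with multiple cis-promoter reporter units measure endogenous TF activity; 24 h compound exposure. Reporter mRNA quantified by RT-PCR, FAM labelling, HpaI digestion and capillary electrophoresis; bidirectional fit vs DMSO baseline.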

[3] = ATG_ISRE_CIS: Attagene CIS-FACTORIAL HepG2 Assay for human Interferon Regulatory Factor 1 (IRF1) binding to an Interferon-Stimulated Response Element (ISRE) (AID 2282948); details: HepG2 ISRE cis-reporter (Attagene), mRNA transcription readout; actives raise or lower the signal
Procedure, shortened: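 Transfected HepG2 (multiple reporter transcription units, cis elements) dosed 24 h. RNA → oligo(dT) RT → PCR → 6-FAM primer extension → HpaI → CE. DMSO = negative control/baseline.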

[4] = ATG_M_32_CIS: Attagene CIS-FACTORIAL HepG2 Assay for M32 Transcription Factor (Internal Marker) (AID 2282949); details: HepG2 Attagene cis-factorial M32 reporter, mRNA; actives raise or lower the signal;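 note: background control marker of the multiplexed CIS panel rather than a real target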
Procedure, shortened: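 Internal background marker read-out: RT-PCR/capillary electrophoresis fluorescence of reporter transcripts from transiently transfected HepG2 cells after 24 h chemical exposure. Activity fitted bidirectionally relative to DMSO negative control.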

[5] = ATG_M_06_CIS: Attagene CIS-FACTORIAL HepG2 Assay for M06 Transcription Factor (Internal Marker) (AID 2282950); details: HepG2 Attagene CIS-FACTORIAL M06 internal marker reporter; actives raise or lower the signal
Procedure, shortened: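 Measured 24 h post-dosing in transiently transfected HepG2 cells, this internal-marker endpoint reports reporter mRNA via RT-PCR with fluorescent primer extension and capillary electrophoresis. DMSO served as negative control and baseline for bidirectional fitting.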

[6] = target: Hepatocyte nuclear factor 6 (Homo sapiens) (UniProt Q9UBC0); test: ATG_HNF6_CIS: Attagene CIS-FACTORIAL HepG2 Assay for human Hepatocyte Nuclear Factor 6 (HNF6) (AID 2282952); details: HepG2 Attagene cis-factorial HNF6 reporter transcription; actives raise or lower the signal
Procedure, shortened: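 Multiplexed mRNA reporter assay in transfected HepG2; 24 h dosing; RT-PCR plus capillary electrophoresis fluorescence; DMSO-referenced bidirectional curve fitting.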

[7] = ATG_MRE_CIS: Attagene CIS-FACTORIAL HepG2 Assay for human Metal Responsive Element (MRE) (AID 2282954); details: HepG2 MRE cis-reporter transcription, Attagene multiplex; actives raise or lower the signal
Procedure, shortened: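 HepG2 cells transiently transfected with multiple cis-element reporter units measure endogenous MTF1-driven transcription. After 24 h compound exposure, reporter mRNA is quantified by RT-PCR with 6-FAM labelling, HpaI digestion and capillary electrophoresis; bidirectional fits versus DMSO.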

[8] = target: Hypoxia-inducible factor 1-alpha (Homo sapiens) (UniProt Q16665); test: ATG_HIF1a_CIS: Attagene CIS-FACTORIAL HepG2 Assay for human Hypoxia Inducible Factor 1 (HIF1A) (AID 2282951); details: HepG2 Attagene cis-factorial HIF1a reporter transcription; actives raise or lower the signal
Procedure, shortened: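 HepG2 cells transiently transfected with multiple cis-regulated reporter transcription units measure endogenous transcription factor activity. After 24 h exposure, reporter mRNA is quantified by RT-PCR with 6-FAM labelling, HpaI digestion and capillary electrophoresis. Bidirectional fitting against DMSO.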

[9] = target: Heat shock factor protein 1 (Homo sapiens) (UniProt Q00613); test: ATG_HSE_CIS: Attagene CIS-FACTORIAL HepG2 Assay for human Heat Shock Transcription Factor 1 (HSE) (AID 2282953); details: HepG2 HSE cis-reporter, Attagene RNA transcription; actives raise or lower the signal
Procedure, shortened: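 Reporter mRNA induction in HepG2 is measured 24 h after dosing, using transiently transfected multiplexed cis-regulated reporter units. Signal comes from capillary electrophoresis of labelled RT-PCR products, with DMSO as negative control.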

[10] = ATG_PBREM_CIS: Attagene CIS-FACTORIAL HepG2 Assay for human Phenobarbital-responsive Enhancer Module (PBREM) (AID 2282955); details: HepG2 PBREM cis-reporter, Attagene multiplexed transcription; actives raise or lower the signal
Procedure, shortened: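 HepG2 cells transiently transfected with multiple cis-regulated reporter units measure endogenous transcription factor activity; 24 h compound exposure. Reporter mRNA quantified by RT-PCR, fluorescent labelling, HpaI digestion and capillary electrophoresis; bidirectional fit versus DMSO.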

Measured: AC50

Heat shock factor protein 1 (Homo sapiens), sequence (Q00613 whole entry, looked up): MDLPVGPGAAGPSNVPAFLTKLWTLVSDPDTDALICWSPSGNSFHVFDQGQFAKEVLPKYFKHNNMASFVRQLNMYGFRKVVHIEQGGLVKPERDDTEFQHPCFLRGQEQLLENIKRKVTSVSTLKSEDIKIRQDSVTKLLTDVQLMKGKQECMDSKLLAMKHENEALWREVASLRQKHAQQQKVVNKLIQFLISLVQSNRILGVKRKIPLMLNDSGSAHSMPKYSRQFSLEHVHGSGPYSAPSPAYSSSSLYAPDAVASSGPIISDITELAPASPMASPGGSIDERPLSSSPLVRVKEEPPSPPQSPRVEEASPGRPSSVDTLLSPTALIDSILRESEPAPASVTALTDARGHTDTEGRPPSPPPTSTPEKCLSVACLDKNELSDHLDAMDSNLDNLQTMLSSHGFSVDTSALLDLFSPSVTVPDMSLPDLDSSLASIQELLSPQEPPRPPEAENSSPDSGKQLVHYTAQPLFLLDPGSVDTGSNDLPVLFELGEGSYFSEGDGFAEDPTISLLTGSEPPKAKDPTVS
Hypoxia-inducible factor 1-alpha (Homo sapiens), sequence (Q16665 whole entry, looked up): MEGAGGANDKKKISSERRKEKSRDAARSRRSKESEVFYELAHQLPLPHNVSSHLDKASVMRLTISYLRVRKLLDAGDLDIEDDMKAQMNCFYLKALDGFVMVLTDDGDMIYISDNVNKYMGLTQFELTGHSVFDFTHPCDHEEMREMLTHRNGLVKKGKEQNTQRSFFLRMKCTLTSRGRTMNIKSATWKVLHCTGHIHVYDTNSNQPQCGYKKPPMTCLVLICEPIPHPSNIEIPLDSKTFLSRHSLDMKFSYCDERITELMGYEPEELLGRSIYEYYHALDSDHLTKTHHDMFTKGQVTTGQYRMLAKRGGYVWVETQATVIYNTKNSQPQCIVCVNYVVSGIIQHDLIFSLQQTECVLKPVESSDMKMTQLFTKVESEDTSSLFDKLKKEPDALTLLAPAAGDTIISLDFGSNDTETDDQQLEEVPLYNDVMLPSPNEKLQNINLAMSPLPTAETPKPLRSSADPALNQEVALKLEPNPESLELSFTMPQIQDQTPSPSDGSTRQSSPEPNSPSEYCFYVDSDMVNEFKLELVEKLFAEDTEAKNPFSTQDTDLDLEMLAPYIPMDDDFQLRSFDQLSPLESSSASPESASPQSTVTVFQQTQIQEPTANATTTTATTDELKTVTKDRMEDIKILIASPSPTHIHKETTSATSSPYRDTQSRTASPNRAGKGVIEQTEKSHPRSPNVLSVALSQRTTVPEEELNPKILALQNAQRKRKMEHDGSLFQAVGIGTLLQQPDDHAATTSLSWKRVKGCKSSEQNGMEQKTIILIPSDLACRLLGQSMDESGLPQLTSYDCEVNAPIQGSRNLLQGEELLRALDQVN
Hepatocyte nuclear factor 6 (Homo sapiens), sequence (Q9UBC0 whole entry, looked up): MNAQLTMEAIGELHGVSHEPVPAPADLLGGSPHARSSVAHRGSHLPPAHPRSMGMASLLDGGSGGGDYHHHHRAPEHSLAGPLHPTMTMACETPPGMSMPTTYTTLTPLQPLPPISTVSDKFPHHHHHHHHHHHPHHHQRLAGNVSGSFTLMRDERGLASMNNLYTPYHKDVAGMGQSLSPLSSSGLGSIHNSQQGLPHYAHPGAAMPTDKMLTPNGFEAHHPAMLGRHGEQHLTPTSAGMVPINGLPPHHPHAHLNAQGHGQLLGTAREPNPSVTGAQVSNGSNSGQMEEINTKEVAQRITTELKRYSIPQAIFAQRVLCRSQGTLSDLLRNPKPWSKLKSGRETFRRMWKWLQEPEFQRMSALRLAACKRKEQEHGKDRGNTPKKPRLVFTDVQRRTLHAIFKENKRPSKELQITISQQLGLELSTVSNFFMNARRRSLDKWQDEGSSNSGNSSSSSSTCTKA
Bile acid receptor (Homo sapiens), sequence (Q96RI1 whole entry, looked up): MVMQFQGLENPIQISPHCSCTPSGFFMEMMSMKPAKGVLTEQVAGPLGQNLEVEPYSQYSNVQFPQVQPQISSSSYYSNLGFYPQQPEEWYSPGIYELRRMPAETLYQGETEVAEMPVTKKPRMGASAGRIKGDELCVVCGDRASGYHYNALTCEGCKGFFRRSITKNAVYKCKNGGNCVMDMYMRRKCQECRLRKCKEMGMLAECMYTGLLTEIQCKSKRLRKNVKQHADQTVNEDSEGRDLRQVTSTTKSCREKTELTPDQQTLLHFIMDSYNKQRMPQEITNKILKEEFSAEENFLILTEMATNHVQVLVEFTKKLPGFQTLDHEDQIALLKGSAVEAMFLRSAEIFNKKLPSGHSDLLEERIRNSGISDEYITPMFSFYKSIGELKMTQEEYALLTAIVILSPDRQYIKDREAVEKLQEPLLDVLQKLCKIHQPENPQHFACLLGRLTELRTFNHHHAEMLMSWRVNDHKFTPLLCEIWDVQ

CN(C)CCCN1c2ccccc2Sc2ccc(Cl)cc21
inactive: [1] | [2] | [3] | [4] | [5]
active: [6] 20.8 µM | [7] 15.5 µM

O=C(Oc1ccccc1)c1cccc(C(=O)Oc2ccccc2)c1
inactive: [1] | [2] | [3] | [4] | [5] | [8] | [6] | [9] | [7]

CSc1ccc(Oc2ccc(S(N)(=O)=O)cc2CN(C)C)cc1C
inactive: [1] | [2] | [3] | [4] | [5] | [8] | [6] | [9] | [7]

COC(=O)CCC(=O)OC
inactive: [1] | [2] | [3] | [5] | [8] | [6] | [7] | [10]

NC(=Nc1ccccc1)Nc1ccccc1
inactive: [1] | [2] | [4] | [5] | [8] | [6] | [9]
active: [7] 28 µM

CCN(CC)CCOc1ccc(C(=C(Cl)c2ccccc2)c2ccccc2)cc1
inactive: [1] | [2] | [3] | [4] | [5] | [8] | [6] | [9] | [7]
active: [1] 5.65 µM and 4.78 µM | [8] 9.35 µM | [6] 11.4 µM | [9] 14.3 µM | [7] 13.8 µM

CCCCC(CC)COP(=O)(OCC(CC)CCCC)OCC(CC)CCCC (stereo unspecified)
inactive: [1] | [2] | [4] | [5] | [8] | [6] | [9] | [7]

O=C(O)CN(CC(=O)O)CC(=O)O
inactive: [1] | [2] | [3] | [5] | [8] | [6] | [9] | [7] | [10]

S=c1[nH]c2ccccc2s1
inactive: [1] | [2] | [4] | [5] | [8] | [6] | [9] | [7] | [10]

C=CCc1ccc(OC)c(OC)c1
inactive: [1] | [2] | [3] | [5] | [6] | [9] | [7]
active: [8] 0.0538 µM

COc1ccc(C(=O)Nc2nc3ccccc3c(NCc3ccccc3)c2C#N)cc1
inactive: [1] | [2] | [3] | [4] | [5] | [6] | [9] | [7]
active: [8] 26.5 µM

CCCCCCC(CCCCCCCCCCC(=O)OCC(COC(C)=O)OC(C)=O)OC(C)=O (stereo unspecified)
inactive: [1] | [2] | [3] | [4] | [5] | [8] | [6] | [7]
active: [9] 90.7 µM

Cc1cc(Cc2ccc(N)c(C)c2)ccc1N
inactive: [1] | [2] | [3] | [5] | [8] | [6] | [9] | [7] | [10]

CC(C)c1cccc(C(C)C)c1NC(=O)NS(=O)(=O)c1cc(C(C)(C)O)co1
inactive: [1] | [2] | [3] | [5] | [8] | [6] | [9] | [7]

O=C(NS(=O)(=O)/C=C/c1cccs1)c1ccc(F)cc1Br
inactive: [1] | [2] | [3] | [4] | [5] | [8] | [6] | [9] | [7] | [10]

CC(C)c1cccc(C(C)C)c1
inactive: [1] | [2] | [4] | [5] | [8] | [6] | [9] | [7]

COc1ccc(OC(F)(F)F)cc1CN[C@H]1CCCN[C@H]1c1ccccc1
active: [9] 2.74 µM
inactive: [1] | [2] | [3] | [4] | [5] | [8] | [6] | [7] | [10]

Cc1cc(SC2=C(O)C[C@@](CCc3ccc(N)cc3)(C(C)C)OC2=O)c(C(C)(C)C)cc1CO
inactive: [1] | [2] | [3] | [4] | [5] | [8] | [6] | [9] | [7]

CCCCc1nc2cccnc2n1Cc1ccc(-c2ccccc2-c2nnn[nH]2)cc1
inactive: [1] | [2] | [3] | [5] | [8] | [6] | [9] | [7]

CCCCC(CC)CO (stereo unspecified)
inactive: [1] | [2] | [3] | [5] | [8] | [6] | [9] | [7]

O=C1c2c(O)cccc2Cc2cccc(O)c21
inactive: [1] | [2] | [3] | [5] | [6] | [9] | [7]
active: [8] 26.6 µM

CCCCC(CC)COC(=O)CCCCCCCC(=O)OCC(CC)CCCC (stereo unspecified)
active: [8] 61.9 µM
inactive: [1] | [2] | [3] | [5] | [6] | [9] | [7] | [10]

CCCCCCC(C=O)=Cc1ccccc1
active: [9] 157 µM and 93.3 µM | [7] 137 µM and 89.2 µM
inactive: [1] | [2] | [3] | [4] | [5] | [8] | [6]

CC(COCC(C)OC(=O)c1ccccc1)OC(=O)c1ccccc1 (stereo unspecified)
inactive: [1] | [2] | [4] | [5] | [8] | [6] | [9] | [7]

CCc1nc(N)nc(N)c1-c1ccc(Cl)cc1
active: [3] 100 µM | [4] 174 µM | [6] 100 µM | [7] 100 µM
inactive: [1] | [2] | [5] | [9]

CN(C)C(=O)NC1(c2ccccc2)CCN(CCC[C@]2(c3ccc(Cl)c(Cl)c3)CCCN(C(=O)c3ccccc3)C2)CC1
inactive: [2] | [4] | [5] | [8] | [6] | [9] | [10]
active: [1] 4.21 µM | [7] 4.19 µM

O=C(N[C@@H](c1ccccc1)[C@@H]1CCCCN1)c1cccc(C(F)(F)F)c1Cl
active: [8] 16.6 µM | [6] 62.1 µM | [9] 52.4 µM | [7] 38 µM
inactive: [1] | [2] | [4] | [5] | [10]

CN(C)CCCN(C)CCCN(C)C
inactive: [1] | [2] | [3] | [4] | [5] | [8] | [6] | [9] | [7]

CC(C)OC(=O)C(C)(C)Oc1ccc(C(=O)c2ccc(Cl)cc2)cc1
inactive: [1] | [2] | [5] | [6] | [9] | [10]
active: [3] 49 µM | [7] 43.6 µM

Oc1ccc(O)cc1
inactive: [2] | [3] | [4] | [5] | [6] | [9] | [7]

CCCC(=O)O
inactive: [2] | [3] | [5] | [8] | [6] | [9] | [7]

CC(=O)S[C@H](C(=O)N[C@H]1Cc2ccccc2[C@H]2CCC[C@@H](C(=O)O)N2C1=O)C(C)C
inactive: [1] | [2] | [5] | [8] | [6] | [9] | [7]

CCCCCCCCCCCCCCOS(=O)(=O)O
inactive: [2] | [3] | [4] | [5] | [8] | [6] | [9] | [7] | [10]

CC(C)NCC(O)c1ccc(O)c(O)c1 (stereo unspecified)
inactive: [2] | [3] | [4] | [5] | [6] | [7]

O=[Si]=O
inactive: [2] | [3] | [4] | [5] | [8] | [6] | [9] | [7]

c1ccc2occc2c1
inactive: [1] | [5] | [8] | [6] | [9] | [7]

Cc1ccc(-c2cc(C(F)(F)F)nn2-c2ccc(S(N)(=O)=O)cc2)cc1
inactive: [2] | [3] | [4] | [5] | [8] | [6] | [9]
active: [7] 6.28 µM

NCCOCCOCCN
inactive: [2] | [3] | [4] | [5] | [8] | [6] | [9] | [7] | [10]
